This experiment can be described thus: LNCaP granularity increase inducers, single-point recheck – cell-based, side scatter shift, flow cytometry, confirmation (AID 1069).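 Also: LNCaP human prostate cancer cells in low-serum medium with charcoal-stripped FBS; percent of cells with raised granularity gated so DMSO controls show 10%.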 The following applies: LNCaP differentiation, 4 d, stronger effect = higher value. On the technique in general: Flow cytometry measures light scatter and fluorescence of single cells or particles in a stream.

SMILES strings stand for the structures. The source made the active and inactive calls.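 The calls were made as follows: active = high combined rank on largest and smallest cell-count-weighted shift across three tests, rank score above 45, floors 50 and 25 (some results past the limit were not filed as active); inactive = the rest.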

As for `Cc1cc(=O)n2nc(N3CCCC3C(=O)NCc3ccccn3)sc2n1` (stereo not drawn), the side scatter shift reads like this: (at 100 µM) 4% (inactive); (side scatter shift, at 10 µM) 7.1%.
As for `CCc1nnc(NC(=O)CSc2nc3ccccc3s2)s1`, the side scatter shift (at 100 µM) was 5.7% (inactive) and the side scatter shift (side scatter shift, at 10 µM) was 5%.
The corresponding values for `O=C(Nc1nc(-c2ccccc2)cs1)C1CCCCN1S(=O)(=O)c1ccccc1` (stereo not drawn) are 0.4% (inactive) and 4.75%.
In the case of `O=C(COc1ccc(S(=O)(=O)N2CCCC2)cc1Cl)NC1CC1`, the side scatter shift reads like this: (at 100 µM) 3.1% (inactive); (side scatter shift, at 10 µM) 1.25%.
Take `O=C(CSc1nc2sc3c(c2c(=O)n1-c1ccccc1)CCCC3)NCc1ccco1`: the side scatter shift by setting is: (at 100 µM) 24% (inactive); (side scatter shift, at 10 µM) 4.3%.
Turning to `CCOC(=O)C1=C(C)Nc2nc(SC)nn2C1c1ccc(C(=O)OC)cc1` (stereo not drawn), the side scatter shift is, setting by setting: (at 100 µM) 7.7% (inactive); (side scatter shift, at 10 µM) 7.15%.
As for `Cc1cccc(N2CCN(C(=O)CCNC(=O)Cn3ccc4ccccc4c3=O)CC2)c1C`, the side scatter shift reads like this: (at 100 µM) 0% (inactive); (side scatter shift, at 10 µM) 2%.
The matching figures for `COc1ccc(N2CCN(CCCNC(=O)c3cc4sccc4n3C)CC2)cc1`: 51.6% (active) and 6.5%.
In the case of `COc1ccc(C)cc1NC(=O)CCC(=O)Nc1ccc2nc(N3CCN(C)CC3)cc(C)c2c1`, the side scatter shift runs as follows: (at 100 µM) 10.5% (inactive); (side scatter shift, at 10 µM) 13.4%.
Turning to `CCc1ccc(-c2nc(CN3CCC(C(=O)NCCc4ccc(OC)c(OC)c4)CC3)c(C)o2)cc1`, the side scatter shift by setting is: (at 100 µM) 35.3% (inactive); (side scatter shift, at 10 µM) 21%.
The matching figures for `Cc1cc(=O)oc(C)c1C(=O)NCCCN1CCN(c2ccccc2F)CC1`: 32.8% (inactive) and 2.1%.
For `Cc1sc(CO)c(Sc2ccccc2)c1C(=O)O`, the side scatter shift (at 100 µM) was 3.4% (inactive) and the side scatter shift (side scatter shift, at 10 µM) was found to be 2.85%.
For `CCOC(=O)c1ccccc1NC(=O)Cn1c(-c2nonc2N)nc2ccccc21`, the side scatter shift (at 100 µM) was 30.6% (active) and the side scatter shift (side scatter shift, at 10 µM) was found to be 27.1%.
As to `COCCn1cc(C(=O)N2CCCC(C)C2)c2c3ccccc3n(C)c2c1=O` (stereo not drawn), the side scatter shift by setting is: (at 100 µM) 22.8% (inactive); (side scatter shift, at 10 µM) 3.2%.
On to `Cc1cc(N2CCC(N(C)C3CCCC3)CC2)nc2cc(O)ccc12`, for which the side scatter shift is, setting by setting: (at 100 µM) 65.4% (inactive); (side scatter shift, at 10 µM) 22.5%.
For the compound `Cc1noc(/C=C/c2ccco2)c1S(=O)(=O)N1CCC(C(=O)N2CCc3ccccc3C2)CC1`, the side scatter shift is 54.6% (active) (at 100 µM) and 7.3% (side scatter shift, at 10 µM).
Turning to `CCC(=O)N(Cc1ccco1)c1nc(-c2cc(OC)ccc2OC)cs1`, the side scatter shift by setting is: (at 100 µM) 13.2% (inactive); (side scatter shift, at 10 µM) 9.2%.
Regarding `CCN(CCNC(=O)C1CCN(Cc2nc(-c3ccc(Cl)cc3)oc2C)CC1)c1ccccc1`, the side scatter shift runs as follows: (at 100 µM) 25% (inactive); (side scatter shift, at 10 µM) 26.4%.
As to `CCN(CC)CCNC(=O)c1cc2c(-c3ccc(Cl)cc3)nn(C)c2s1`, the side scatter shift (at 100 µM) was 24% (inactive) and the side scatter shift (side scatter shift, at 10 µM) came to 64.8%.
On to `N#C/C(=C\c1ccc(O)c(O)c1)C(=O)NCCCc1ccccc1`, for which the side scatter shift is 28.9% (inactive) (at 100 µM) and 7.05% (side scatter shift, at 10 µM).
For the compound `O=C(C1CCN(S(=O)(=O)c2cccc3nsnc23)CC1)N1CC=C(c2ccccc2)CC1`, the side scatter shift by setting is: (at 100 µM) 25.9% (inactive); (side scatter shift, at 10 µM) 9.3%.
On to `CN1CCN(c2cc3c(c4c2[nH]c2ccccc24)C(=O)CC(C)(C)C3)CC1`, for which the side scatter shift was 16.1% (active) (at 100 µM) and 56.2% (side scatter shift, at 10 µM).
The matching figures for `CCOC(=O)c1ccc(-c2n[nH]c(=O)c3ccccc23)cc1`: 10.7% (inactive) and 3.3%.
As to `COc1ccc(CCNC(=O)C2CCN(Cc3nc(-c4ccccc4C)oc3C)CC2)cc1OC`, the side scatter shift is 0% (inactive) (at 100 µM) and 20% (side scatter shift, at 10 µM).
With `Cc1ccc(CN2CCSc3ccc(C(=O)N4CCN(c5ncccn5)CC4)cc32)cc1`, the side scatter shift is, setting by setting: (at 100 µM) 18.6% (inactive); (side scatter shift, at 10 µM) 7.2%.
In the case of `CCOC(=O)c1[nH]c(C)c(C(=O)NC2CCCCCC2)c1C`, the side scatter shift (at 100 µM) was 4.8% (inactive) and the side scatter shift (side scatter shift, at 10 µM) stood at 8.6%.
Consider `Cc1oc(-c2ccc(Cl)cc2)nc1CN1CCCC(C(=O)NCc2ccco2)C1` (stereo not drawn), for which the side scatter shift (at 100 µM) was 22.2% (inactive) and the side scatter shift (side scatter shift, at 10 µM) turned out to be 12.7%.
Take `COc1ccc(-n2cc(-c3ccccc3)c3c(N4CCN(CCO)CC4)ncnc32)cc1`: the side scatter shift was 33.3% (inactive) (at 100 µM) and 9.55% (side scatter shift, at 10 µM).
For `CCCOc1ccc2nc(NC(=O)OC)[nH]c2c1`, the side scatter shift (at 100 µM) was 8.3% (inactive) and the side scatter shift (side scatter shift, at 10 µM) was 2.95%.

The values are drawn from PubChem BioAssay AID1069 (NMMLSC, 2008).
